Assay type in all cases: functional
The target in experiment [1] is Solute carrier family 2, facilitated glucose transporter member 1 (Homo sapiens) (UniProt P11166). The experiment in a line: ST_JUDE_LEISH: Cytotoxicity at 2uM final concentration against transgenic Leishmania Mexicana promastigotes LmGLUT1 that are glucose transport deficient and complemented with the human glucose transporter GLUT1. Activity is measured by DNA content using SYBR green in vitro.

Experiment [2] addresses Hexose transporter 1 (Plasmodium falciparum) (UniProt O97467). Briefly: ST_JUDE_LEISH: Cytotoxicity at 2uM final concentration against transgenic Leishmania Mexicana promastigotes LmPfHT that are glucose transport deficient and complemented with the Plasmodium falciparum hexose transporter. Activity is measured by DNA content using SYBR green in vitro.
For experiment [3], the target named is Glucose transporter (Leishmania mexicana) (UniProt O61059). Briefly: ST_JUDE_LEISH: Cytotoxicity at 2uM final concentration against transgenic Leishmania Mexicana promastigotes LmGT2 that are glucose transport deficient and complemented with the L. Mexicana glucose transporter 2. Activity is measured by DNA content using SYBR green in vitro.

Solute carrier family 2, facilitated glucose transporter member 1 (Homo sapiens), sequence (P11166 whole entry): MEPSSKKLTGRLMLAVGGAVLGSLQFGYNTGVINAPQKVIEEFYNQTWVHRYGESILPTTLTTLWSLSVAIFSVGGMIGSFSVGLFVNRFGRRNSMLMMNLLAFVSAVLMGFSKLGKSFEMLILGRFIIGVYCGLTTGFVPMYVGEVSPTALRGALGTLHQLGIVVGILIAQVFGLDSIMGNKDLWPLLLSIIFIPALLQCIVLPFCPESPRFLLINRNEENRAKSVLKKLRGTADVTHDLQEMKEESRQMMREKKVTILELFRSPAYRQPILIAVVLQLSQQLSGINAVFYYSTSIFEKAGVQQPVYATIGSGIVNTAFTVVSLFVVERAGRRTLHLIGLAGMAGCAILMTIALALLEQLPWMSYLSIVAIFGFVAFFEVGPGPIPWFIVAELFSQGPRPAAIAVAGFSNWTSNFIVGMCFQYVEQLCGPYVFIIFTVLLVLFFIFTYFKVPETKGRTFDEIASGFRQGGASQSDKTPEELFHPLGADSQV

For `COc1cc(NC(=O)/C=C/c2ccccc2OC(F)(F)F)cc(OCCN2CCC(O)(c3ccccc3)CC2)c1`, the inhibition (usually the relative decrease from the control value, in per cent) in experiment [1] is 7.57%; in experiment [2] it was 5.55%; in experiment [3] it was 5.81%.
Take `CCCCCCCn1c2c(c(=N)c3c1CCC3)CCCC2`: the inhibition worked out at 92% in experiment [1], 90.8% in experiment [2] and 80.1% in experiment [3].
For the compound `CC(=O)Oc1c(Cl)c(C)nc(C)c1-c1ccc(Oc2ccc(Cl)cc2)cc1`, the results for the inhibition in experiment [1], in experiment [2] and in experiment [3] were 9.11%, 9.67% and 4.45%, respectively.
On to `O=C(c1ccc(Cl)cc1)N1CCCC(C(=O)N(Cc2nnc(-c3ccccc3Cl)o2)C2CC2)C1` (centres undefined), for which the results for the inhibition in experiment [1], in experiment [2] and in experiment [3] were 0.11%, 1.56% and -0.04%, respectively.
With `CCn1c(Sc2ccc(C#N)c([N+](=O)[O-])c2)nnc1-c1cc(OC)cc(OC)c1`, the inhibition was 1.62% in experiment [1], 0.59% in experiment [2] and -0.03% in experiment [3].
Turning to `COc1ccc(CNC2Cc3ccccc3C2)cc1-c1ccc(S(=O)(=O)NCc2cccnc2)s1`, the inhibition amounted to 1.92% in experiment [1], 2.48% in experiment [2] and 0.3% in experiment [3].
In the case of `O=C(CCc1c[nH]cn1)Nc1cccc(-c2ccc(-c3nc4ccccc4[nH]3)cc2)c1`, the results for the inhibition in experiment [1], in experiment [2] and in experiment [3] were 6.89%, 4.68% and 6.77%, respectively.
Regarding `O=C(CSc1nnc(O)n1Cc1ccccc1)Nc1ccccc1-c1ccccc1`, the inhibition in experiment [1] amounted to 5.26%; in experiment [2], 6.12%; in experiment [3] it was 5.02%.
Consider `CC[C@H]1CN(Cc2ccco2)CC[C@H]1CCCc1ccnc2ccc(O)cc12`, for which the figures for the inhibition in experiment [1], in experiment [2] and in experiment [3] were 4.7%, 4.86% and 4.42%, respectively.
On to `CC(Cc1ccc(OCCN2CCN(c3ccccc3)CC2)cc1)NCC(O)c1cccc(Cl)c1F` (centres undefined), for which the inhibition stood at 2.22% in experiment [1], 0.09% in experiment [2] and 1.85% in experiment [3].
Take `Oc1cccc(Nc2ccnc3cc(-c4nccs4)ccc23)c1`: the inhibition was -0.6% in experiment [1], 12.9% in experiment [2] and 16.1% in experiment [3].
Take `COc1cc2nc(N(C)CC3COc4ccccc4O3)nc(N)c2cc1OC` (centres undefined): the inhibition in experiment [1] is 3.64%; in experiment [2], 1.69%; in experiment [3] it was -0.97%.
In the case of `CC(C)(C)C1CCc2nc(N)nc(N)c2C1` (centres undefined), the inhibition in experiment [1] stood at 44.3%; in experiment [2], 55.5%; in experiment [3] it was 46.5%.

Values taken from ChEMBL document CHEMBL3433997, “St. Jude Leishmania screening dataset” (2016).
